# Measurements published in PubChem BioAssay (EPA / NIEHS).
# Results filed as inconclusive are left out. Activity calls are given as the source filed them. How the source made its calls, unless noted: active means hit-call score of the fitted dose curve at least 0.9, where 1 is the maximum; inactive means score below 0.9.
# Legend:
# [1] = read-out: Intercellular Adhesion Molecule 1 (ICAM1), ICAM1 (gene 3383); experiment: BSK_3C_ICAM1: BioMAP Diversity Plus: 3C Assay for Intercellular Adhesion Molecule 1 (ICAM1) Biomarker Activity (AID 2283003); conditions: primary human endothelial cells (HUVEC); actives raise or lower the signal
# In short: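 Chemicals are dosed onto primary human umbilical vein endothelium (3C system). After 24 h, ICAM-1 is measured by ELISA, and responses are fitted bidirectionally relative to DMSO.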
# [2] = BSK_3C_Proliferation: Cell Proliferation Assessment in the BioMAP Diversity Plus: 3C Assay (AID 2283006); conditions: primary human endothelial cells (HUVEC)
# In short: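 Cells (human umbilical vein endothelial, sub-confluent) receive test chemical; after 48 h they are fixed in 10% trichloroacetic acid, stained with 0.1% SRB and read at 560 nm. Activity is referenced to DMSO, fitting increases and decreases.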
# [3] = molecular target: human RAR-related Orphan Receptor beta (RORb), RORB (gene 6096) (UniProt Q92753); experiment: ATG_RORb_TRANS: Attagene TRANS-FACTORIAL HepG2 Assay for human RAR-related Orphan Receptor beta (RORb) (AID 2283010; active means hit-call score of the fitted dose curve at least 0.9, where 1 is the maximum)
# Chain of human RAR-related Orphan Receptor beta (RORb), RORB (gene 6096) (Q92753 whole entry, looked up, the tested form may be a part): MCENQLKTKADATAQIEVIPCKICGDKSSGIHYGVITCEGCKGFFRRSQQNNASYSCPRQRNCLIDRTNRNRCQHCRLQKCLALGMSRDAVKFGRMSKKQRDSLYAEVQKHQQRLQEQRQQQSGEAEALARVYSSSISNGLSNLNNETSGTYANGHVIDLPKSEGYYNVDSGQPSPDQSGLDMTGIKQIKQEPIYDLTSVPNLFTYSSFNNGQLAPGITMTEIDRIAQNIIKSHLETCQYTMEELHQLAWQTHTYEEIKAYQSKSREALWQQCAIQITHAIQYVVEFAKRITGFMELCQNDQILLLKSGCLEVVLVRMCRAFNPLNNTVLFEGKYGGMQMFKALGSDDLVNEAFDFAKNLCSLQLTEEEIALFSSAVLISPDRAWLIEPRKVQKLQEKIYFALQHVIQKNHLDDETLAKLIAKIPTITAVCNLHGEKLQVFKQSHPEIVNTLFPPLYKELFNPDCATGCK
# In short: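 Transfect HepG2 with multiple GAL4-UAS reporter transcription units; dose chemicals for 24 h; isolate RNA, reverse-transcribe and PCR-amplify reporter sequences; label, digest and resolve fragments by capillary electrophoresis; fit increases relative to DMSO.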
# [4] = molecular target: human Thyroid Receptor alpha (THRa1), THRA (gene 7067) (UniProt P10827); experiment: ATG_THRa1_TRANS: Attagene TRANS-FACTORIAL HepG2 Assay for human Thyroid Receptor alpha (THRa1) (AID 2283014; active means hit-call score of the fitted dose curve at least 0.9, where 1 is the maximum)
# Chain of human Thyroid Receptor alpha (THRa1), THRA (gene 7067) (P10827 whole entry, looked up, the tested form may be a part): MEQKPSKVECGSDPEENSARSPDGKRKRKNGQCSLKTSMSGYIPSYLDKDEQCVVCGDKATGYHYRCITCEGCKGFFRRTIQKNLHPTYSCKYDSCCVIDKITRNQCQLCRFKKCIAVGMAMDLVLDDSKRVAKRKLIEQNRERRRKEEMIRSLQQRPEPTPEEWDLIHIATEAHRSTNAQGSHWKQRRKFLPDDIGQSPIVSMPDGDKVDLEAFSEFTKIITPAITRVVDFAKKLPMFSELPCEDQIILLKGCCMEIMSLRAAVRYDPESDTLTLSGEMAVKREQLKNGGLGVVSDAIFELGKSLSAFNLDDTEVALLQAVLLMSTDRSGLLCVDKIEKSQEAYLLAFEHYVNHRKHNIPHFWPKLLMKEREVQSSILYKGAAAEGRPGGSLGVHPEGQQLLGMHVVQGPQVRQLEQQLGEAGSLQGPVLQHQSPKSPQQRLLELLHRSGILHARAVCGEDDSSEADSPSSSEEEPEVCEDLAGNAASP
# In short: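 HepG2 cells transiently transfected with chimeric NR-Gal4 and GAL4-UAS reporter units, dosed 24 h. Reporter mRNA quantified by RT-PCR, fluorescent labeling, HpaI digestion and capillary electrophoresis; gain-of-signal fit versus DMSO.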
# [5] = read-out: E-selectin (Homo sapiens) (UniProt P16581); experiment: BSK_3C_Eselectin: BioMAP Diversity Plus: 3C Assay for Eselectin Biomarker Activity (AID 2283015); conditions: primary human endothelial cells (HUVEC); actives raise or lower the signal;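 further: cell surface E-selectin protein quantified by ELISA 24 h after dosing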
# In short: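 Primary human umbilical vein endothelial cells (3C system), read 24 h after compound addition; E-selectin measured by ELISA. Bidirectional curve fitting against DMSO baseline; cytotoxicity by parallel SRB total-protein staining.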
# [6] = read-out: Interleukin-1 alpha (IL1a), IL1A (gene 3552); experiment: BSK_BE3C_IL1a: BioMAP Diversity Plus: BE3C Assay for Interleukin-1 alpha (IL1a) Biomarker Activity (AID 2283016); conditions: primary human bronchial epithelial cells; actives raise or lower the signal
# In short: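 Signal from IL-1a ELISA, taken 24 h after chemical dosing of human bronchial epithelial cells, is compared with DMSO as baseline using bidirectional curve fitting.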
# [7] = read-out: Monocyte Chemoattractant Protein-1 (MCP1), CCL2 (gene 6347); experiment: BSK_3C_MCP1: BioMAP Diversity Plus: 3C Assay for Monocyte Chemoattractant Protein-1 (MCP1) Biomarker Activity (AID 2283017); conditions: primary human endothelial cells (HUVEC); actives raise or lower the signal
# In short: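 Human umbilical vein endothelial cells (3C system) exposed to chemicals for 24 h; MCP-1 quantified by ELISA against the DMSO baseline with bidirectional fitting, and parallel SRB staining used to assess cytotoxicity.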
# [8] = read-out: Monocyte Chemoattractant Protein-1 (MCP1), CCL2 (gene 6347); experiment: BSK_4H_MCP1: BioMAP Diversity Plus: 4H Assay for Monocyte Chemoattractant Protein-1 (MCP1) Biomarker Activity (AID 2283018); conditions: primary human endothelial cells (HUVEC); actives raise or lower the signal
# In short: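 Endothelial cells from umbilical vein were treated with test chemical, then after 24 h MCP-1 levels were quantified by ELISA; endpoint values came from bidirectional fitting with DMSO as baseline of activity.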
# [9] = read-out: Human Leukocyte Antigen - DR isotype (HLADR), HLA-DRA (gene 3122); experiment: BSK_3C_HLADR: BioMAP Diversity Plus: 3C Assay for Human Leukocyte Antigen - DR isotype (HLADR) Biomarker Activity (AID 2283019); conditions: primary human endothelial cells (HUVEC); actives raise or lower the signal;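 further: ELISA of cell-surface HLA-DR on HUVEC 24 h after dosing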
# In short: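 HUVEC monoculture, HLA-DR measured by ELISA 24 h after chemical dosing. Fitted bidirectionally against DMSO baseline; parallel SRB staining assessed cytotoxicity, with 3C proliferation read by SRB at 48 h.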
# [10] = read-out: Interleukin-8 (IL8), CXCL8 (gene 3576); experiment: BSK_3C_IL8: BioMAP Diversity Plus: 3C Assay for Interleukin-8 (IL8) Biomarker Activity (AID 2283020); conditions: primary human endothelial cells (HUVEC); actives raise or lower the signal
# In short: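 Endothelial primary cells of human umbilical vein origin are dosed with chemical; after 24 h the IL-8 biomarker is measured by ELISA, and concentration–response is fitted in both directions versus DMSO.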
# [11] = read-out: Monokine induced gamma interferon (MIG), CXCL9 (gene 4283); experiment: BSK_3C_MIG: BioMAP Diversity Plus: 3C Assay for Monokine induced gamma interferon (MIG) Biomarker Activity (AID 2283021); conditions: primary human endothelial cells (HUVEC); actives raise or lower the signal
# In short: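 Endothelial primary cells (human umbilical vein) are dosed with test chemical in the 3C system. MIG levels are measured by ELISA at 24 h and fitted in both directions relative to DMSO.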
# [12] = molecular target: human RAR-related Orphan Receptor gamma (RORg), RORC (gene 6097) (UniProt P51449); experiment: ATG_RORg_TRANS: Attagene TRANS-FACTORIAL HepG2 Assay for human RAR-related Orphan Receptor gamma (RORg) (AID 2283011; active means hit-call score of the fitted dose curve at least 0.9, where 1 is the maximum)
# Chain of human RAR-related Orphan Receptor gamma (RORg), RORC (gene 6097) (P51449 whole entry, looked up, the tested form may be a part): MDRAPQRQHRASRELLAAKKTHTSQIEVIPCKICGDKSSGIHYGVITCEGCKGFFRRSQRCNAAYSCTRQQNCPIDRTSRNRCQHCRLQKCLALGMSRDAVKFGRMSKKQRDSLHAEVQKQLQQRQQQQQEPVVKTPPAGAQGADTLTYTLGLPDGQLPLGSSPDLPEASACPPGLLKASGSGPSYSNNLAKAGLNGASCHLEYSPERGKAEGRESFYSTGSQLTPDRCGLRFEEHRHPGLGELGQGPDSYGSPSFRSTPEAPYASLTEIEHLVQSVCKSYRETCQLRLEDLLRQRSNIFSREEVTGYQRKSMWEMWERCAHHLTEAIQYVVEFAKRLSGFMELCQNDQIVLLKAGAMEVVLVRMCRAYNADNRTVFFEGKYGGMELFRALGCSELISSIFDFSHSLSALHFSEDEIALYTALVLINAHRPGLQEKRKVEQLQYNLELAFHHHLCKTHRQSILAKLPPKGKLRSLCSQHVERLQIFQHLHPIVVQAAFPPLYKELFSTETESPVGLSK
# In short: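 HepG2 cells transiently transfected with GAL4-UAS reporter units and chimeric RORg-Gal4 construct; after 24 h chemical exposure, reporter mRNA measured by RT-PCR with fluorescent capillary electrophoresis, gain of signal fitted against DMSO.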
# [13] = molecular target: human Peroxisome Proliferator-activated Receptor delta (PPARd), PPARD (gene 5467) (UniProt Q03181); experiment: ATG_PPARd_TRANS: Attagene TRANS-FACTORIAL HepG2 Assay for human Peroxisome Proliferator-activated Receptor delta (PPARd) (AID 2283002; active means hit-call score of the fitted dose curve at least 0.9, where 1 is the maximum)
# Chain of human Peroxisome Proliferator-activated Receptor delta (PPARd), PPARD (gene 5467) (Q03181 whole entry, looked up, the tested form may be a part): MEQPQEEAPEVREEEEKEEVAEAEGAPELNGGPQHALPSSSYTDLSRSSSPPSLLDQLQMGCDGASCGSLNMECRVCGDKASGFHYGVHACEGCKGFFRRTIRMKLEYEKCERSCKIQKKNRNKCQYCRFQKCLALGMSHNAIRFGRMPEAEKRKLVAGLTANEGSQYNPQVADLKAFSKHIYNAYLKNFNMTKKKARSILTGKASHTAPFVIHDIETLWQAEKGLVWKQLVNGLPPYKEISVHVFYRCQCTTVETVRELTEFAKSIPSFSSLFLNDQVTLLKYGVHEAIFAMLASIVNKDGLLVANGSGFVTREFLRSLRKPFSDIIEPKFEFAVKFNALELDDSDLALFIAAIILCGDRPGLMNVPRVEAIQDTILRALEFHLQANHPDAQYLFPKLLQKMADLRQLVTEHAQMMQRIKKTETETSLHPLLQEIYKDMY
# In short: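 HepG2 cells transiently transfected with GAL4-UAS multiplexed reporter units driven by exogenous chimeric NR-GAL4 proteins; 24 h compound exposure. Reporter mRNA measured by RT-PCR, 6-FAM primer extension, HpaI digestion and capillary electrophoresis; gain of signal fitted relative to DMSO.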
# [14] = molecular target: Peroxisome proliferator-activated receptor gamma (Homo sapiens) (UniProt P37231); experiment: ATG_PPARg_TRANS: Attagene TRANS-FACTORIAL HepG2 Assay for human Peroxisome Proliferator-activated Receptor-gamma (PPARg) (AID 2283007; active means hit-call score of the fitted dose curve at least 0.9, where 1 is the maximum)
# Chain of Peroxisome proliferator-activated receptor gamma (Homo sapiens) (P37231 whole entry, looked up, the tested form may be a part): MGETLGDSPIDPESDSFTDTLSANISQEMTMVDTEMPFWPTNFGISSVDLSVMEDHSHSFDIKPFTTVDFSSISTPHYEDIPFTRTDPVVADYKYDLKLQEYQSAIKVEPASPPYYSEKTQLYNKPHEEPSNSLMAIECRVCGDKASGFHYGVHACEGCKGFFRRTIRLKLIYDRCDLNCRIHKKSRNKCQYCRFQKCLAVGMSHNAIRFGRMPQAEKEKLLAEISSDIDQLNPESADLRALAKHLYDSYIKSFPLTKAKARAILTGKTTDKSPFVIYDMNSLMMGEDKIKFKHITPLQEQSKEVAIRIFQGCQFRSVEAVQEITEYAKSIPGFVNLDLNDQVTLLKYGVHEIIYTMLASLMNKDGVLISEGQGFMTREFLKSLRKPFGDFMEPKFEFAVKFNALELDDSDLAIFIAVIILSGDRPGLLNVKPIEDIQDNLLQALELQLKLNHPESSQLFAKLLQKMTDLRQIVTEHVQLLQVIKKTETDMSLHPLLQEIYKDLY
# In short: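 Gain-of-signal endpoint relative to DMSO, derived from reporter mRNA levels quantified by RT-PCR and capillary electrophoresis. Cells were HepG2 transiently expressing a chimeric NR-Gal4 construct with GAL4-UAS reporters, exposed to chemicals for 24 h.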
# [15] = molecular target: Nuclear receptor subfamily 1 group I member 2 (Homo sapiens) (UniProt O75469); experiment: ATG_PXR_TRANS: Attagene TRANS-FACTORIAL HepG2 Assay for human Pregnane X Receptor (PXR) (AID 2283008; active means hit-call score of the fitted dose curve at least 0.9, where 1 is the maximum)
# Chain of Nuclear receptor subfamily 1 group I member 2 (Homo sapiens) (O75469 whole entry, looked up, the tested form may be a part): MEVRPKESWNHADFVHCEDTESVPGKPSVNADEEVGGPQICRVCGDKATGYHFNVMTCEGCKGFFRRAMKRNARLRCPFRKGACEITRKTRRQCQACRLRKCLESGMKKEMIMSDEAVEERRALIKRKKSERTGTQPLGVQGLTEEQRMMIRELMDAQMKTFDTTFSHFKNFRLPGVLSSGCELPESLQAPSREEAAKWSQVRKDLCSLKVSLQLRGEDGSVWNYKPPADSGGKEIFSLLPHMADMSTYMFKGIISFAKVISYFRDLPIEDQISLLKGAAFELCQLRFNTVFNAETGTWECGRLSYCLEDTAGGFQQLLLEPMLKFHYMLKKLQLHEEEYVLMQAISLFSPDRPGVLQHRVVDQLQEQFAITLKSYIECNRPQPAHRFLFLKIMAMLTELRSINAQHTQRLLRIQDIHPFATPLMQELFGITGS
# In short: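 HepG2 transfected (FuGene 6) with GAL4-UAS reporter units + PXR-Gal4 chimera; dosed 24 h. Total RNA → oligo(dT) RT → PCR → 6-FAM primer extension → HpaI cut → CE. Gain-of-signal vs DMSO.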
# [16] = molecular target: human Retinoic Acid Receptor gamma (RARg), RARG (gene 5916) (UniProt P13631); experiment: ATG_RARg_TRANS: Attagene TRANS-FACTORIAL HepG2 Assay for human Retinoic Acid Receptor gamma (RARg) (AID 2283009; active means hit-call score of the fitted dose curve at least 0.9, where 1 is the maximum)
# Chain of human Retinoic Acid Receptor gamma (RARg), RARG (gene 5916) (P13631 whole entry, looked up, the tested form may be a part): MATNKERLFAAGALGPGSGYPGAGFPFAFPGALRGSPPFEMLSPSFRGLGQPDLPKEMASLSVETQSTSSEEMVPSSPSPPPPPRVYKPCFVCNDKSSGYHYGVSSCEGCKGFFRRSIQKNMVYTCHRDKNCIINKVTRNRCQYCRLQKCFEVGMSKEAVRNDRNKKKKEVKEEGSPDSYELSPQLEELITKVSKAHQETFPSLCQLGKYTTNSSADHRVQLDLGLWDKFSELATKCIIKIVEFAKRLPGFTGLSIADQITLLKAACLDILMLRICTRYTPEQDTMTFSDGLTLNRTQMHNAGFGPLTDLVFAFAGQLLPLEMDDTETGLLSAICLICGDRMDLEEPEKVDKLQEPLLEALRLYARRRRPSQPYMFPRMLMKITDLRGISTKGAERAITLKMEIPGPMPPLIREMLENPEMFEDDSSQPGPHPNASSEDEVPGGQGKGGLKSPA
# In short: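 TRANS format measured activity of exogenous NR-GAL4 fusion (RARg) in transfected HepG2 liver cells after 24 h dosing. Induced reporter RNA was detected by RT-PCR/capillary electrophoresis fluorescence, analysed in the positive direction against DMSO.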
# [17] = molecular target: Retinoic acid receptor RXR-alpha (Homo sapiens) (UniProt P19793); experiment: ATG_RXRa_TRANS: Attagene TRANS-FACTORIAL HepG2 Assay for human Retinoid X Receptor alpha (RXRa) (AID 2283012; active means hit-call score of the fitted dose curve at least 0.9, where 1 is the maximum)
# Chain of Retinoic acid receptor RXR-alpha (Homo sapiens) (P19793 whole entry, looked up, the tested form may be a part): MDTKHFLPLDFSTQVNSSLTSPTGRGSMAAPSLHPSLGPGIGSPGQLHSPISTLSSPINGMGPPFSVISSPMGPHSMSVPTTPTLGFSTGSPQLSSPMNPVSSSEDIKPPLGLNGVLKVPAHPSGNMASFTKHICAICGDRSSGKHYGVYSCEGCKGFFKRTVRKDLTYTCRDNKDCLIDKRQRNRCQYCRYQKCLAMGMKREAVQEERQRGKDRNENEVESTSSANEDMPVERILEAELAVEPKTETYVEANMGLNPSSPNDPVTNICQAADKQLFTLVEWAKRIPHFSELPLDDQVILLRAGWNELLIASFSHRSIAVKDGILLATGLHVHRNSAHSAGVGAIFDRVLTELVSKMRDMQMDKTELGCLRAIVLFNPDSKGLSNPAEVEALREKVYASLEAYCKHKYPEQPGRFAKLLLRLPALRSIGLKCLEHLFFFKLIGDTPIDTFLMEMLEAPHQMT
# In short: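 Measures exogenous chimeric NR-GAL4 activity in transfected HepG2 liver cells after 24 h of dosing. Induced reporter mRNA was detected by RT-PCR with capillary electrophoresis, and gain of signal was analysed against DMSO.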
# [18] = molecular target: human Retinoid X Receptor beta (RXRb), RXRB (gene 6257) (UniProt P28702); experiment: ATG_RXRb_TRANS: Attagene TRANS-FACTORIAL HepG2 Assay for human Retinoid X Receptor beta (RXRb) (AID 2283013; active means hit-call score of the fitted dose curve at least 0.9, where 1 is the maximum)
# Chain of human Retinoid X Receptor beta (RXRb), RXRB (gene 6257) (P28702 whole entry, looked up, the tested form may be a part): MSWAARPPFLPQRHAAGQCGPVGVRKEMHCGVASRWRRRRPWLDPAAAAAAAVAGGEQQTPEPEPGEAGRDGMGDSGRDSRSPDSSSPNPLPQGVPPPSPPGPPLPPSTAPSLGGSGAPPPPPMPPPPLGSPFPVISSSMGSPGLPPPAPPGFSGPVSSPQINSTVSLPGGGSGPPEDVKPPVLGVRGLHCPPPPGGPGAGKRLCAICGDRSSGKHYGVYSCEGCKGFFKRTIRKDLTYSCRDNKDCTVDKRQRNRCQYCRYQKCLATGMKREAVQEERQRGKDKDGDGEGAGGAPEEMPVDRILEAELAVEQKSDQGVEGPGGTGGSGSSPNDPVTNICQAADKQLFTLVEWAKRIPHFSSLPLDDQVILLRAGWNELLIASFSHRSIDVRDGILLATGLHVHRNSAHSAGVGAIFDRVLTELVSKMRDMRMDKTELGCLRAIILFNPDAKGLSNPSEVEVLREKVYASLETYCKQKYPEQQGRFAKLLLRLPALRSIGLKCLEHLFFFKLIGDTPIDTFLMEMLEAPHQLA
# In short: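 Chimeric receptor-Gal4 activity was assessed in transiently transfected human HepG2 cells after 24 h exposure. Transcripts from GAL4-UAS reporters were quantified by fluorescent RT-PCR and capillary electrophoresis, with DMSO as negative control and baseline.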
# [19] = molecular target: Retinoic acid receptor alpha (Homo sapiens) (UniProt P10276); experiment: ATG_RARa_TRANS: Attagene TRANS-FACTORIAL HepG2 Assay for human Retinoic Acid Receptor alpha (RARa) (AID 2283005; active means hit-call score of the fitted dose curve at least 0.9, where 1 is the maximum)
# In short: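 HepG2 transiently transfected with multiplex GAL4-UAS reporter units including a human RARa–GAL4 chimera; 24 h compound exposure. Reporter mRNA quantified by RT-PCR, 6-FAM labeling and capillary electrophoresis; gain of signal versus DMSO.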
# Chain of E-selectin (Homo sapiens) (P16581 whole entry, looked up): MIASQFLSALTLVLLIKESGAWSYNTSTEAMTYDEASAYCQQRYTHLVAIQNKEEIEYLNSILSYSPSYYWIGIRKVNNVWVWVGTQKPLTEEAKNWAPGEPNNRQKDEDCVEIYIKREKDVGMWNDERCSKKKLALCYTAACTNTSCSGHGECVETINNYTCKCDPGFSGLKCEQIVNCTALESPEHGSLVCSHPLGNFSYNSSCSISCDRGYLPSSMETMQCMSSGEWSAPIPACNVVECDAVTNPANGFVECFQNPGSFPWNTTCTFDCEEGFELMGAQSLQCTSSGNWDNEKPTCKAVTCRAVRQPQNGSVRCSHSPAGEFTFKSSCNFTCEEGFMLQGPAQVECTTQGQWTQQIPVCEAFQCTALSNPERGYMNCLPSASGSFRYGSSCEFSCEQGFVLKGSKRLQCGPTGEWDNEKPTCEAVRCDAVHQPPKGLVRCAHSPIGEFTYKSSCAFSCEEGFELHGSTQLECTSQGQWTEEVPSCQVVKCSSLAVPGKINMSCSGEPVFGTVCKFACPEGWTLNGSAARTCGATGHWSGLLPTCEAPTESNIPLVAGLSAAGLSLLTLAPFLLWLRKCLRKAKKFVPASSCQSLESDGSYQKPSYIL
smiles,measurement,setting,value
COCCOCCOC,outcome,[1],inactive
same,outcome,[2],inactive
same,outcome,[3],inactive
same,outcome,[4],inactive
same,outcome,[5],inactive
same,outcome,[6],inactive
same,outcome,[7],inactive
same,outcome,[8],inactive
same,outcome,[9],inactive
same,outcome,[10],inactive
same,outcome,[11],inactive
CC1(C)CC(N=C=O)CC(C)(CN=C=O)C1 (stereo unspecified),outcome,[1],inactive
same,outcome,[2],inactive
same,outcome,[12],inactive
same,outcome,[5],inactive
same,outcome,[6],inactive
same,outcome,[7],inactive
same,outcome,[8],inactive
same,outcome,[9],inactive
same,outcome,[10],inactive
same,outcome,[11],inactive
COc1cccc2c1C(=O)c1c(O)c3c(c(O)c1C2=O)C[C@@](O)(C(=O)CO)C[C@@H]3O[C@H]1C[C@H](N)[C@H](O)[C@H](C)O1,outcome,[13],inactive
same,outcome,[14],inactive
same,outcome,[15],inactive
same,outcome,[16],inactive
same,outcome,[17],inactive
same,AC50,[18],0.0616 µM (active)
same,AC50,[4],32.9 µM (active)
Cc1cccc([N+](=O)[O-])c1C,outcome,[1],inactive
same,outcome,[2],inactive
same,outcome,[14],inactive
same,AC50,[15],5.4 µM (active)
same,outcome,[16],inactive
same,outcome,[17],inactive
same,AC50,[18],53.4 µM (active)
same,outcome,[4],inactive
same,outcome,[5],inactive
same,outcome,[6],inactive
same,outcome,[7],inactive
same,outcome,[8],inactive
same,outcome,[9],inactive
same,outcome,[10],inactive
same,outcome,[11],inactive
CN1CCCC1=O,outcome,[1],inactive
same,outcome,[19],inactive
same,outcome,[2],inactive
same,outcome,[15],inactive
same,outcome,[16],inactive
same,outcome,[3],inactive
same,outcome,[12],inactive
same,outcome,[17],inactive
same,AC50,[18],31.5 µM (active)
same,outcome,[5],inactive
same,outcome,[6],inactive
same,outcome,[7],inactive
same,outcome,[8],inactive
same,outcome,[9],inactive
same,outcome,[10],inactive
same,outcome,[11],inactive
O=[N+]([O-])C(CO)(CO)CO,outcome,[1],inactive
same,outcome,[2],inactive
same,outcome,[14],inactive
same,outcome,[12],inactive
same,outcome,[4],inactive
same,outcome,[5],inactive
same,outcome,[6],inactive
same,outcome,[7],inactive
same,outcome,[8],inactive
same,outcome,[9],inactive
same,outcome,[10],inactive
same,outcome,[11],inactive
